Measured values taken from PubChem BioAssay (NCATS).
Values joined by “and” are separate entries in the source; they are usually repeats but may differ in a detail not shown here. Equal entries are not always repeated. Records with an inconclusive call do not appear. Active and inactive are the calls of the source. Unless noted, calls follow the shape of the dose curve; as a rule, active = well fitted curve in the direction sought with a large enough effect; inconclusive = small, poorly fitted or top-dose-only effect, or another doubt; inactive = no such curve, though single readings can be large; an effect the other way counts as inactive or inconclusive.

How the values were obtained:
[1] = Cellular Toxicity (caspase-3) HepG2 (AID 654);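 also: cells exposed to compound for 16 hours before reading; 0% = DMSO alone and 100% = caspase signal from 100 µM tamoxifen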
Procedure, shortened: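 Concentration-response AC50 values reflect caspase-3/7 induction in HepG2 cells after 16 hours of compound exposure, quantified by luminescence from liberated aminoluciferin and referenced to 100 uM tamoxifen as full stimulation.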

[2] = Cellular Toxicity (caspase-3) HUV-EC-C (AID 656);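 also: 0% = DMSO basal and 100% = 100 µM tamoxifen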
Procedure, shortened: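 Read-out: luminescence proportional to caspase 3/7 activity, measured 20 min after adding Caspase-Glo 3/7 reagent. Cells (HUV-EC-C) had received compound for 16 hr at 37°C. Increases relative to DMSO and 100 uM tamoxifen gave concentration-response AC50 values.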

[3] = Cellular Toxicity (caspase-3) SHSY5Y (AID 657)
Procedure, shortened: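 Cells plated and incubated 5 h at 37 °C, dosed over a concentration range, incubated 16 h, then given Caspase-Glo 3/7 reagent for 1 h at room temperature before luminescence reading. Staurosporine (10 uM) defined full stimulation.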

[4] = Cellular Toxicity (caspase-3) MRC-5 (AID 659);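 also: 0% = DMSO basal and 100% = 10 µM staurosporine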
Procedure, shortened: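 Luminescent Caspase-Glo 3/7 read-out (1 h, room temperature) after a 16 h, 37 °C compound exposure of MRC-5 lung fibroblasts at 1500 cells/well. Concentration-response AC50 from Hill equation; 0% DMSO, 100% 10 uM staurosporine.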

[5] = Cellular Toxicity (caspase-3) Mesangial (AID 660);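 also: cells exposed to compound for 16 h before the caspase read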
Procedure, shortened: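 AC50 values come from Hill-equation fits of caspase 3/7 activation, measured as Caspase-Glo luminescence in human glomerular mesangial cells exposed to compound for 16 h at 37 °C; 100% set by 100 uM tamoxifen.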

[6] = Cellular Toxicity (caspase-3) SK-N-SH (AID 661);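 also: 0% = DMSO basal and 100% = 10 µM staurosporine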
Procedure, shortened: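 Apoptosis readout in SK-N-SH neuroblastoma: Caspase-Glo 3/7 luminescence following 16 hr treatment in complete culture medium. Normalization used DMSO and 10 uM staurosporine controls.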

[7] = Cellular Toxicity (caspase-3) H-4-II-E (AID 663);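 also: cells exposed to compound for 16 hr before readout; 0% = DMSO basal and 100% = 100 µM tamoxifen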
Procedure, shortened: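 Caspase 3/7 activation measured by luminescent aminoluciferin substrate cleavage after 16 hr compound treatment of H-4-II-E cells in complete medium. Increase normalized between DMSO (basal) and 100 uM tamoxifen (100%); Hill-equation AC50 from concentration-response.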

[8] = Cellular Toxicity (caspase-3) Hek293 (AID 664);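 also: cells exposed to compound for 16 h at 37 °C before readout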
Procedure, shortened: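 Apoptosis readout: Caspase-Glo 3/7 signal in human HEK293 cells following 16-hour compound incubation. Responses scaled between DMSO baseline and 100 uM tamoxifen.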

[9] = Cellular Toxicity (caspase-3) N2a (AID 665);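 also: compound exposure lasted 16 h at 37 °C before readout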
Procedure, shortened: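 Concentration-response qHTS: compound-induced caspase-3/7 luminescence in N2a cells (16 h, 37 °C), relative to DMSO and 10 uM staurosporine controls; AC50 obtained using the standard Hill equation.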

[10] = Cellular Toxicity (caspase-3) Renal Proximal Tubule (AID 667);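 also: cells exposed to compound for 16 hours at 37 °C before detection; 0% = DMSO basal and 100% = 10 µM staurosporine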
Procedure, shortened: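 In qHTS format, rat primary proximal tubule cells seeded at 1000 per well are exposed to compounds for 16 hours at 37 °C. An increase in Caspase-Glo 3/7 luminescence indicates caspase activation.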

[11] = Cell Viability - LYMP2-001 (AID 921);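 also: series mostly up to about 92 µM; cells exposed to compound for 24 h at 37 °C; 0% = DMSO only and full inhibition = tetraoctylammonium bromide control wells; nearly all actives have a fitted effect of over 70% in size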
Procedure, shortened: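 qHTS, 1536-well; lymphoblastoid cells, 24 hr compound, 37 C; ATP by CellTiter-Glo, 30 min RT; luminescence; Hill-fit AC50.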

[12] = MultiTox-Fluor Cytotoxicity Assay - LYMP1-001 - Dead Cells (AID 946);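 also: 0% = DMSO and 100% = tetraoctylammonium bromide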
Procedure, shortened: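 LYMP1-001 lymphoblastoid cells (2500/well) treated 16 h at 37 C. Dead-cell protease cleavage of bis-AAF-R110 read at Ex/Em 485/520. Normalized to DMSO and 15 uM tetraoctylammonium bromide; AC50 from Hill fits.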

[13] = MultiTox-Fluor Cytotoxicity Assay - LYMP1-001 - Live Cells (AID 947);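 also: 0% = DMSO only and full inhibition = tetraoctylammonium bromide control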
[14] = Cell Viability - LYMP1-002 - Assay at 16 hr (AID 948);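 also: 0% = DMSO alone and full effect = 92 µM tetraoctylammonium bromide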
Procedure, shortened: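 Acute cytotoxicity is scored as a concentration-dependent fall in intracellular ATP in a human lymphoblastoid line (LYMP1-002) after 16 hr compound exposure at 37 C, measured by luciferase luminescence.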

[15] = qHTS assay for small molecule activators of the p53 signaling pathway (AID 651743; active = well fitted activation curve with a large enough effect in the signal ratio, not every such curve was filed as active; the % refers to the signal ratio; also: series mostly up to about 92 µM; % of control where 0% means no effect); conditions: HCT-116 p53RE-bla, beta-lactamase FRET ratio, 16 h; activation: stronger effect = higher value
Procedure, shortened: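 A beta-lactamase reporter under p53 response element control, stably carried by HCT-116 cells, reported pathway activation. Test compounds were applied for 16 hours at 37 C, and fluorescence was measured 2 hours after adding the B/G FRET substrate.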

[16] = qHTS assay for small molecule activators of the nuclear factor-kappa B (NF-kB) signaling pathway (AID 651749; active = well fitted activation curve with a large enough effect in the signal ratio; the % refers to the signal ratio; also: series mostly up to about 77 µM; % of control where 0% means no effect); conditions: NF-kB-bla ME-180 cells, beta-lactamase FRET ratio, 16 h; activation: stronger effect = higher value
Procedure, shortened: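 FRET-based beta-lactamase detection in ME-180 cells reports NF-kB response-element-driven transcription following overnight (16 hr) compound treatment.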

[17] = target: Tumor necrosis factor (Homo sapiens) (UniProt P01375); assay: qHTS assay to identify small molecules that stimulate Tumor Necrosis Factor-alpha (TNF-alpha) secretion (AID 651757; active = well fitted curve in the direction sought with a large enough effect in the signal ratio; the % refers to the signal ratio; also: 0% is about no effect)
Procedure, shortened: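 Using 3000 THP-1 cells per well, compounds and controls were applied for 17 hrs at 37 C. Detection followed with two labeled anti-TNF-alpha antibodies (cryptate donor, XL665 acceptor) for 3 hr at room temperature, measured by TR-FRET.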

[18] = qHTS assay for small molecule agonists of the antioxidant response element (ARE) signaling pathway measured by Nrf2-dependant transcriptional activity (AID 720636; active = well fitted curve in the direction sought with a large enough effect in the repeat runs; an effect the other way counts as inactive or inconclusive; also: potency is read from the fitted curve at half-maximal effect)
Procedure, shortened: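 HepG2 ARE-luc reporter line, 1% dialyzed FBS; 6 hr attachment at 37 C, compound pinned in, 16 hr at 37 C/5% CO2; ONE-Glo, 30 min RT, luminescence read.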

[19] = target: Nuclear receptor subfamily 1 group I member 2 (Rattus norvegicus) (UniProt Q9R1A7); assay: qHTS assay for small molecule activators of the rat pregnane X receptor (rPXR) signaling pathway (AID 651751; call rule not given here; also: 0% is about no effect); conditions: rPXR reporter cells, luciferase (One-Glo), 24 h
[20] = qHTS assay for small molecule activators of the human pregnane X receptor (PXR) signaling pathway (AID 720659; call rule not given here; also: 0% is about no effect)

Sequence of Nuclear receptor subfamily 1 group I member 2 (Rattus norvegicus) (Q9R1A7 whole entry, looked up): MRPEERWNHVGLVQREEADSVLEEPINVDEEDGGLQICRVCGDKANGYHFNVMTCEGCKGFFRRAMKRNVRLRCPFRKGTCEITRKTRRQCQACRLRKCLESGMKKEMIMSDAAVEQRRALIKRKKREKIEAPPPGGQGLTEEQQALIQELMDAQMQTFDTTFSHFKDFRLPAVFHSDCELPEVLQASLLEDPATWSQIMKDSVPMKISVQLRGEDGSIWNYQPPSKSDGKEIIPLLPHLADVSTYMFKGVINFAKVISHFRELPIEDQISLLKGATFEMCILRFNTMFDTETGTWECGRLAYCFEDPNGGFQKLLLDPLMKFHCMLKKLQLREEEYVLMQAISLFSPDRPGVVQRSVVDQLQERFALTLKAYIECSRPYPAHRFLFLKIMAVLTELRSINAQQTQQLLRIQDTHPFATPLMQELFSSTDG
Sequence of Tumor necrosis factor (Homo sapiens) (P01375 whole entry, looked up): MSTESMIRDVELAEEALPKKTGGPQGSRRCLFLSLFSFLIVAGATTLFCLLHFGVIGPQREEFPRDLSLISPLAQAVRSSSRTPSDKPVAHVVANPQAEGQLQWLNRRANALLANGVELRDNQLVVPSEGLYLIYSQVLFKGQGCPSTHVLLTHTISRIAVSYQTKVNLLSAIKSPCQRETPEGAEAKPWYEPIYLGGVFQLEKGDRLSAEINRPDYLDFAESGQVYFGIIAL

CC(C)(c1ccc(OCC2CO2)cc1)c1ccc(OCC2CO2)cc1 (stereo not given)
active: Potency [18] 66.8 µM
inactive: outcome [1] | outcome [2] | outcome [3] | outcome [4] | outcome [5] | outcome [6] | outcome [7] | outcome [8] | outcome [9] | outcome [10] | outcome [11] | Potency [12] | outcome [13] | outcome [14] | activation [15] 1.86% and -8.3% | activation [16] -1.34% and -1.67% | outcome [17] | max response [19] -1.73% and 0.566% | outcome [20]
